From PubChem BioAssay (NCATS)
Records with an inconclusive call do not appear. Calls of active or inactive are those of the source. Calls follow the shape of the dose curve; as a rule, active = well fitted curve in the direction sought with a large enough effect; inconclusive = small, poorly fitted or top-dose-only effect, or another doubt; inactive = no such curve, though single readings can be large; an effect the other way counts as inactive or inconclusive.

Test: qHTS of pediatric cancer cell lines to identify multiple opportunities for drug repurposing: Primary screen for Rh18 cells (AID 1347102); also: % is scaled to controls: 0 for no effect and ±100 for the full control effect; nearly all actives have a fitted effect of over 65% in size
Details: Rh18 rhabdomyosarcoma viability, CellTiter-Glo luminescence, 48 h; series mostly up to 46 µM; activity change, negative = cytotoxic: at the top concentration
In short: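 Cells (500-1,000/well) in growth media were settled 5 h at 37 degrees C, then given compounds for 48 h. Viability was read as CellTiter-Glo luminescence. Primary runs used MIPE at 11 points (0.78 nM-46 µM) and NPC at 8 points (0.59 nM-46 µM); follow-ups used 11 points.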

SMILES	activity change, negative = cytotoxic
Cc1cc(C)c(NC(=O)CN(CC(=O)O)CC(=O)O)c(C)c1Br	11% (inactive)
CCOC(=O)c1cccnc1	24.6% (inactive)
COc1cc(O)cc(O)c1	-1.8% (inactive)
O=C(O)[C@@H]1[C@H]2C[C@H]3c4[nH]c5ccccc5c4CCN3C[C@@H]2CC[C@@H]1O	1.74% (inactive)
CC(C)NC[C@@H](O)COc1ccc(CC(N)=O)cc1	19% (inactive)
Cc1cc(NC(=O)C2=C(O)c3ccccc3S(=O)(=O)N2C)no1	16% (inactive)
CCCOC(=O)c1ccc(N)cc1	15.9% (inactive)
CC(=O)Nc1cccc(O)c1	7.09% (inactive)
CCc1nnc(NS(=O)(=O)c2ccc(N)cc2)s1	1.97% (inactive)
COc1cc(C(=O)NCCCCCC(=O)O)cc(OC)c1OC	10.4% (inactive)
CC(C)=CCC/C(C)=C/CO	6.31% (inactive)
CC(=O)SC[C@@H](Cc1ccccc1)C(=O)NCC(=O)OCc1ccccc1	-0.821% (inactive)
NCC1CCC(C(=O)Oc2ccc(CCC(=O)O)cc2)CC1 (stereo unspecified)	0.0263% (inactive)
CN[C@@H]1[C@H](O)[C@H](NC)[C@H]2O[C@@]3(O)C(=O)C[C@@H](C)O[C@H]3O[C@@H]2[C@H]1O	4.24% (inactive)
CC[N+](C)(CC)CCOC(=O)C1c2ccccc2Oc2ccccc21	6.09% (inactive)
O=C(NCN1CCOCC1)c1cnccn1	-4.48% (inactive)
O=C(O)c1cc(=O)c2ccccc2o1	24.5% (inactive)
COc1ccc(-c2cc(=O)c3c(O)cc(O[C@@H]4O[C@H](CO[C@@H]5O[C@@H](C)[C@H](O)[C@@H](O)[C@H]5O)[C@@H](O)[C@H](O)[C@H]4O)cc3o2)cc1O	19.7% (inactive)
CN1CC(=O)NC1=N	7.01% (inactive)

SMILES	activity change, negative = cytotoxic
CC(=O)OCC(=O)[C@@]1(O)CC[C@H]2[C@@H]3CCC4=CC(=O)C=C[C@]4(C)[C@@]3(F)[C@@H](O)C[C@@]21C	22.7% (inactive)
NS(=O)(=O)c1ccc(C(=O)O)cc1	-3.04% (inactive)
CCN(CC)S(=O)(=O)c1ccc(C(=O)O)cc1	9.72% (inactive)
O=C(O)CNC(=O)c1ccccc1I	8.79% (inactive)
O=C(Cn1ccnc1[N+](=O)[O-])NCc1ccccc1	1% (inactive)
O=C(O)COC(=O)Cc1ccccc1Nc1c(Cl)cccc1Cl	25.7% (inactive)
CN1C(C)(C)CCCC1(C)C	-2.2% (inactive)
C[n+]1ccccc1/C=N/O	17.9% (inactive)
NC(=O)CC[C@@H](N)C(=O)O	3.27% (inactive)
Cc1cccc(C)c1NC(=O)CC12CCCN1CCC2	-7.37% (inactive)
NS(=O)(=O)c1cc(C2(O)NC(=O)c3ccccc32)ccc1Cl (stereo unspecified)	14% (inactive)
O=C(/C=C/c1ccc(O)c(O)c1)O[C@@H]1C[C@@](OC(=O)/C=C/c2ccc(O)c(O)c2)(C(=O)O)C[C@@H](O)[C@@H]1O	10.5% (inactive)
C=CCNC(N)=S	21% (inactive)
COc1nccnc1NS(=O)(=O)c1ccc(N)cc1	-2.59% (inactive)
CN[C@@H]1[C@@H](O)[C@@H](O[C@@H]2[C@H](O)[C@H](O[C@H]3OC(CN)=CC[C@H]3N)[C@@H](N)C[C@H]2N)OCC1(C)O (stereo partly specified)	18.5% (inactive)
CO[C@@]1(NC(=O)C(C(=O)O)c2ccc(O)cc2)C(=O)N2C(C(=O)O)=C(CSc3nnnn3C)CO[C@@H]21 (stereo partly specified)	14.8% (inactive)
O=C(O)c1ccccc1C(=O)Nc1ccc(S(=O)(=O)Nc2nccs2)cc1	-2.96% (inactive)
CN1C(=O)CC(c2ccccc2)C1=O (stereo unspecified)	6.42% (inactive)
CCCCCCCCCCOc1cc2c(=O)c(C(=O)OCC)c[nH]c2cc1OCC	5.32% [at 4.84 µM] (inactive)

Test: qHTS of pediatric cancer cell lines to identify multiple opportunities for drug repurposing: Primary screen for OHS-50 cells (AID 1347103);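 also: plate controls were DMSO neutral control for no effect and bortezomib positive control for full effect; nearly all actives have a fitted effect of over 40% in size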
Details: OHS-50 osteosarcoma viability, CellTiter-Glo luminescence, 48 h; series mostly up to 57.3 µM; activity change, negative = cytotoxic: at the top concentration
In short: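 Cells (500-1,000/well) rested 5 h, then received compounds for 48 h; metabolically active cells were measured by CellTiter-Glo luminescence. Final concentrations spanned up to 46 µM (MIPE, 11-point) or 0.59 nM-46 µM (NPC, 8-point) in primary screens, 11-point in follow-ups.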

SMILES	activity change, negative = cytotoxic
Cc1cc(C)c(NC(=O)CN(CC(=O)O)CC(=O)O)c(C)c1Br	11.6% (inactive)
CCOC(=O)c1cccnc1	13.8% (inactive)
COc1cc(O)cc(O)c1	-7.24% (inactive)
O=C(O)[C@@H]1[C@H]2C[C@H]3c4[nH]c5ccccc5c4CCN3C[C@@H]2CC[C@@H]1O	28.2% (inactive)
CC(C)NC[C@@H](O)COc1ccc(CC(N)=O)cc1	17.1% (inactive)
Cc1cc(NC(=O)C2=C(O)c3ccccc3S(=O)(=O)N2C)no1	4.29% (inactive)
CCCOC(=O)c1ccc(N)cc1	-7.16% (inactive)
CC(=O)Nc1cccc(O)c1	-7.87% (inactive)
CCc1nnc(NS(=O)(=O)c2ccc(N)cc2)s1	8.61% (inactive)
COc1cc(C(=O)NCCCCCC(=O)O)cc(OC)c1OC	-4.04% (inactive)
CC(C)=CCC/C(C)=C/CO	2.22% (inactive)
CC(=O)SC[C@@H](Cc1ccccc1)C(=O)NCC(=O)OCc1ccccc1	19% (inactive)
NCC1CCC(C(=O)Oc2ccc(CCC(=O)O)cc2)CC1 (stereo unspecified)	-3.53% (inactive)
CN[C@@H]1[C@H](O)[C@H](NC)[C@H]2O[C@@]3(O)C(=O)C[C@@H](C)O[C@H]3O[C@@H]2[C@H]1O	114% (inactive)
CC[N+](C)(CC)CCOC(=O)C1c2ccccc2Oc2ccccc21	7.42% (inactive)
O=C(NCN1CCOCC1)c1cnccn1	-4.63% (inactive)
O=C(O)c1cc(=O)c2ccccc2o1	13.7% (inactive)
COc1ccc(-c2cc(=O)c3c(O)cc(O[C@@H]4O[C@H](CO[C@@H]5O[C@@H](C)[C@H](O)[C@@H](O)[C@H]5O)[C@@H](O)[C@H](O)[C@H]4O)cc3o2)cc1O	22.2% (inactive)
CN1CC(=O)NC1=N	11.9% (inactive)

SMILES	activity change, negative = cytotoxic
CC(=O)OCC(=O)[C@@]1(O)CC[C@H]2[C@@H]3CCC4=CC(=O)C=C[C@]4(C)[C@@]3(F)[C@@H](O)C[C@@]21C	-12.5% (inactive)
NS(=O)(=O)c1ccc(C(=O)O)cc1	2.15% (inactive)
CCN(CC)S(=O)(=O)c1ccc(C(=O)O)cc1	3.84% (inactive)
O=C(O)CNC(=O)c1ccccc1I	-5.13% (inactive)
O=C(Cn1ccnc1[N+](=O)[O-])NCc1ccccc1	-2.36% (inactive)
O=C(O)COC(=O)Cc1ccccc1Nc1c(Cl)cccc1Cl	3.23% (inactive)
CN1C(C)(C)CCCC1(C)C	-3.44% (inactive)
C[n+]1ccccc1/C=N/O	8.26% (inactive)
NC(=O)CC[C@@H](N)C(=O)O	12% (inactive)
Cc1cccc(C)c1NC(=O)CC12CCCN1CCC2	-3.63% (inactive)
NS(=O)(=O)c1cc(C2(O)NC(=O)c3ccccc32)ccc1Cl (stereo unspecified)	11.9% (inactive)
O=C(/C=C/c1ccc(O)c(O)c1)O[C@@H]1C[C@@](OC(=O)/C=C/c2ccc(O)c(O)c2)(C(=O)O)C[C@@H](O)[C@@H]1O	-6.68% (inactive)
C=CCNC(N)=S	9.22% (inactive)
COc1nccnc1NS(=O)(=O)c1ccc(N)cc1	-13.9% (inactive)
CN[C@@H]1[C@@H](O)[C@@H](O[C@@H]2[C@H](O)[C@H](O[C@H]3OC(CN)=CC[C@H]3N)[C@@H](N)C[C@H]2N)OCC1(C)O (stereo partly specified)	8.18% (inactive)
CO[C@@]1(NC(=O)C(C(=O)O)c2ccc(O)cc2)C(=O)N2C(C(=O)O)=C(CSc3nnnn3C)CO[C@@H]21 (stereo partly specified)	-4.68% (inactive)
O=C(O)c1ccccc1C(=O)Nc1ccc(S(=O)(=O)Nc2nccs2)cc1	-11% (inactive)
CN1C(=O)CC(c2ccccc2)C1=O (stereo unspecified)	-7.02% (inactive)
CCCCCCCCCCOc1cc2c(=O)c(C(=O)OCC)c[nH]c2cc1OCC	-4.02% [at 6.18 µM] (inactive)
